According to PubChem BioAssay AID449768 (Vanderbilt High Throughput Screening Facility, 2010):
Among all 110,000 compounds or so, about 1,400 (1.3%) were called active. Many of the other results were omitted from the sample, so actives are more common in it than they were. Values without a mark were called inactive.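 Rule for the calls: active = Z score or B-score, a plate-position-corrected score, falls beyond the plate's 99.7% confidence bounds, in either direction; inactive = both scores lie inside the 99.7% bounds.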

biological target: Sodium-dependent dopamine transporter (Homo sapiens) (UniProt Q01959); assay: changed hDAT dopamine uptake under cocaine IC80, either direction, primary screen, cocaine antagonist project, cell-based, LLC-PK1 hDAT, [14C]-dopamine uptake, MLSMR (AID 449768); conditions: LLC-PK1 hDAT cells, [14C]-dopamine uptake with cocaine IC80; at 10 µM; actives deviate in either direction;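 note: scored against the spread of the other compound wells on the same plate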
Sequence (Q01959 whole entry, looked up): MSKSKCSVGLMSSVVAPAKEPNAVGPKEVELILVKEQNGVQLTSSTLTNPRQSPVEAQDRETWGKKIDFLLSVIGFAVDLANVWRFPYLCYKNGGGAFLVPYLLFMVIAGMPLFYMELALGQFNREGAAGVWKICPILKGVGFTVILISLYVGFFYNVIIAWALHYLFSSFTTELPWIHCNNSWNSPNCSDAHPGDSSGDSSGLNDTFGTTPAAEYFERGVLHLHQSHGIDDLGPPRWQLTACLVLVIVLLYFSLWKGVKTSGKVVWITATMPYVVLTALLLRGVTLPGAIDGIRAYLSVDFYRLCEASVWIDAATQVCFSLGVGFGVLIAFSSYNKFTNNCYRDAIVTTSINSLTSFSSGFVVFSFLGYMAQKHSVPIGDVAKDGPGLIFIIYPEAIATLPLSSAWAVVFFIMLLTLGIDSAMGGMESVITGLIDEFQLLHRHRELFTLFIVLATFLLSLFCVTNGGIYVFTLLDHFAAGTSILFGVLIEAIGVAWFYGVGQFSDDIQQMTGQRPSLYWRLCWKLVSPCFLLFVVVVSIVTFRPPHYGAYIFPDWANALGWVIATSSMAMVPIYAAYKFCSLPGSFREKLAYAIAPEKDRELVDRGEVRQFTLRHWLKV

Row | Structure (SMILES) | B-score
1 | CCOC(=O)C1=C(C)Nc2sc(C(=O)c3ccc(Br)cc3)c(N)c2C1c1ccc(C(=O)OC)cc1 (stereo not drawn) | 2.41 (active)
2 | C=C1CCN([C@@H](Cc2ccccc2)C(=O)N2CCOCC2)S(=O)(=O)c2ccccc21 | -0.0232
3 | C#CCO[C@@H]1C[C@H](n2cnc3c(=O)[nH]c(NC(=O)C(C)C)nc32)O[C@@H]1CO | 0.438
4 | Cc1ccc(-c2noc(-c3ccccc3C(=O)NCC3CCCO3)n2)cc1 (stereo not drawn) | -0.191
5 | CCOC(=O)c1ccccc1NC(=O)c1c(N)n(C)c(=O)[nH]c1=O | -0.18
6 | COCC(=O)Nc1nnc(COc2ccccc2)s1 | -0.411
7 | CCc1ccc(NC(=O)CSc2nc3ccccc3c(=O)n2CCN2CCOCC2)cc1 | 0.477
8 | C=C1C2C[C@H](O)C(C)(C)[C@@]2(O)[C@H](O)C[C@]23C[C@@](C)(O)[C@H](CC[C@H]12)[C@H]3O (stereo partly drawn) | -0.371
9 | c1ccc(-c2[nH]ncc2-c2nc3ccccc3[nH]2)cc1 | 0.018
10 | Cc1ccc(-n2c(C)cc(/C=C(\C#N)C(=O)NCC3CCCO3)c2C)cc1 (stereo not drawn) | 3.1 (active)
11 | CC(C)[C@@H]1NC(=O)c2cc([N+](=O)[O-])cc(I)c2NCCC[C@@H](C(=O)NC(CC(=O)O)C(N)=O)NC(=O)[C@H](CO)NC1=O (stereo partly drawn) | -0.454
12 | CNC(=O)c1ccc2nc(NC(C)=O)sc2c1 | -0.144
13 | Cc1c(C(=O)N2CCOCC2)[nH]c2ccc(OCc3ccccc3)cc12 | 2.65 (active)
14 | CC(=O)c1sc(NC(=O)c2cccc3ccccc23)nc1C | 1.43
15 | CCOC(=O)c1ccc(NC(=O)c2c(N)n(C)c(=O)[nH]c2=O)cc1 | -0.175
16 | O=[N+]([O-])c1ccccc1NCc1ccc(Cl)cc1 | -0.347
17 | CCC1SC2=NCCN2C1(O)c1ccc(Cl)cc1 (stereo not drawn) | -5.92 (active)
18 | CCCC[C@@H]1CN=C(N)N1CCc1cccc(F)c1 | -0.00752
19 | C=CCC1(C(=O)N(C)Cc2ccccc2)CCN(C(=O)OC(C)(C)C)CC1 | 1.32
20 | O=C(NCc1ccccc1)c1onc(CSc2ccncc2)c1C(=O)NCc1ccccc1 | -1.52
21 | CCC(C)[C@@H](C(=O)N1CCNCC1)n1cc(CCCCN)nn1 (stereo partly drawn) | -0.575
22 | CCOc1cc(C(=O)N2CCc3cc(OC)c(OC)cc3C2)ccc1OC(F)F | 0.798
23 | O=C(Cn1nnc(-c2ccccc2)n1)NCc1ccc2c(c1)OCO2 | 0.156
24 | COc1ccc(CN2CC[C@H]3C=CC[C@@H](C(=O)N4CCOCC4)[C@H]3C2=O)cc1OC | 0.696
25 | COP1(=O)C[C@@H](O)[C@@H](O)[C@@H](COCc2ccccc2)O1 (stereo partly drawn) | -0.427

Row | Structure (SMILES) | B-score
26 | Cn1c(=O)cc(OCCCC(=O)N2CCN(Cc3ccc4c(c3)OCO4)CC2)c2ccccc21 | -0.011
27 | COC(=O)c1c(C)cc(O)c(C)c1O | -0.00953
28 | CC(C)(C)Oc1ccccc1Nc1nc(NCCO)nc(N2CCCC2)n1 | 1.65
29 | COc1ccc(N2C(=O)C3CCCN3C2c2cccc(OC)c2)cc1 (stereo not drawn) | -2.41 (active)
30 | COc1cc(C(=O)Nc2nccs2)cc(OC)c1OC | -0.0124
31 | Fc1ccc(-c2ccc(-c3nn4c(-c5ccco5)nnc4s3)o2)cc1 | -8.2 (active)
32 | COc1ccc(C(CC(=O)N2CCN(c3ccccc3)CC2)c2c(O)cc(OC)cc2OC)cc1 (stereo not drawn) | 1.37
33 | O=C(CC(O)(C(F)(F)F)C(F)(F)F)Nc1ccc(Cl)c(Cl)c1 | -6.33 (active)
34 | COC(=O)C1=C(N)Oc2cc(C)oc(=O)c2C1c1cccnc1 (stereo not drawn) | 0.0204
35 | COc1ccc(NC(=O)ON=C2c3ccccc3-c3ccccc32)cc1 | 3.84 (active)
36 | O=C(O)c1ccccc1NC(=S)NC(NC(=O)c1ccccc1[N+](=O)[O-])C(Cl)(Cl)Cl (stereo not drawn) | -2.89 (active)
37 | Cn1cc(CCC(=O)NCc2ccc3c(c2)OCO3)c2ccccc21 | 0.0949
38 | CC(C)(C)CN1C(=O)C(=O)NC[C@H]1Cc1cccc2ccccc12 | 1.91
39 | CCC1(CC)C(=O)C2=C3C1[C@H](C(=O)OC)C=C(C(=O)OC)C[C@H]3[C@H]1C(=O)N(Cc3ccccc3)C(=O)[C@H]1[C@H]2C (stereo partly drawn) | 0.0892
40 | O=C(O)CCSc1nnc(-c2ccccc2)n1-c1ccccc1 | -0.0697
41 | COc1ccc(-c2[nH]nc(-c3ccccc3)c2-c2nc3ccccc3[nH]2)cc1 | -7.37 (active)
42 | CCOC(=O)c1sc(=S)n2c1[nH]c(=O)c1ccc(C(=O)OC)cc12 | 0.185
43 | O=C(NC(Nc1nc2ccc([N+](=O)[O-])cc2s1)(C(F)(F)F)C(F)(F)F)c1ccccc1 | -6.22 (active)
44 | CC[C@@H](C)[C@@H](C(=O)N1CCN(C(=O)OC(C)(C)C)CC1)n1cc(CCC(=O)O)nn1 | -0.83
45 | O=C(NCC1CC1)c1onc(CSc2ccccc2)c1C(=O)NCC1CC1 | 1.29
46 | COC(=O)c1sc(NC(=O)c2ccc(OC)cc2OC)nc1C | -0.655
47 | O=C(CCN1C(=O)c2ccccc2C1=O)NCCN1CCOCC1 | -0.649
48 | COCOc1cc(O)c(C(=O)/C=C/c2ccc(OCOC)c(OCOC)c2)c(OCOC)c1 | -0.154
49 | Cc1ccc(OCC(=O)Nc2ccc(-c3nc4ncccc4o3)cc2)cc1 | -8.77 (active)
50 | COC(C[C@@H]1O[C@@H]1C(=O)[C@H](C)OCc1ccccc1)OC | -1.33

Row | Structure (SMILES) | B-score
51 | COc1ccccc1C1C2=C(COC2=O)Nc2cc3c(cc21)OCO3 (stereo not drawn) | -2.97 (active)
52 | CCO[C@H]1OC(C(=O)Nc2ccccc2)=C[C@@H](C2CC2)[C@@H]1CCCO | -0.987
53 | CC(C)(C)n1nc(Cc2cccc3ccccc23)c(C#N)c1N | -0.00603
54 | Cc1cc(C)n(-c2ccc(Cl)c(C(=O)O)n2)n1 | -1.42
55 | C#CCOCCOCCOCCNc1nc(N2CCN(C(=O)C([C@@H](C)CC)n3cc(C(N)COC(=O)C(F)(F)F)nn3)CC2)nc(N2CCN(C(=O)[C@H](Cc3ccc(O)cc3)n3cc(C(N)[C@H](C)CC)nn3)CC2)n1 (stereo partly drawn) | -0.939
56 | C=CC(COCc1ccccc1)N(Cc1ccccc1)S(=O)(=O)c1ccccc1Br (stereo not drawn) | -0.104
57 | COC(=O)CCCC1=CC2=CC(=O)C(C)(OC(=O)c3cccs3)C(=O)C2=CN1c1cccc(C#N)c1 (stereo not drawn) | -2.03
58 | CS(=O)(=O)c1ccc2nc(NC(=O)C3CCCCC3)sc2c1 | 2.38
59 | COc1cc(C2C(C(=O)c3ccc(C)o3)=C(O)C(=O)N2Cc2cccnc2)ccc1O (stereo not drawn) | -0.83
60 | C/C=C(\C)C(=O)NCCN1C2=NC[C@H](Cc3ccc(O)cc3)N2C[C@@H]1Cc1ccc(OC)cc1 | 1.04
61 | Cc1cccc(Nc2nc(NCCO)nc(N3CCCC3)n2)c1 | 1.01
62 | Oc1c(Cl)cc(Cl)c(Cl)c1Cc1c(O)c(Cl)cc(Cl)c1Cl | -5.94 (active)
63 | CCOC(=O)c1cc2ccccc2nc1C | 0.593
64 | Cc1cc(C)cc(NC(=S)NCCc2c[nH]c3ccccc23)c1 | 2.31
65 | COC(=O)COc1cccc2c(=O)n(CC(=O)NCCc3ccc(OC)c(OC)c3)ccc12 | -1.43
66 | NC(=O)c1sc2nc3c(c(-c4ccccc4)c2c1N)CCC3 | 0.0164
67 | NCCCC[C@@H]1NC(=O)[C@H](CCC(=O)O)NC(=O)c2cc([N+](=O)[O-])cc(I)c2NCC[C@@H](C(N)=O)NC1=O | -0.534
68 | CC(C)C[C@H](CO)Nc1nc(N(C)c2cccc(Cl)c2)c2ncn(C(C)C)c2n1 | 2.72 (active)
69 | Cc1ccccc1NC(=O)c1cc(S(=O)(=O)N2CCOCC2)cs1 | -3.41 (active)
70 | Cc1ccc(C(=O)Nc2ccccc2C(=O)NC2CCCCC2)cc1S(=O)(=O)N1CCOCC1 | -0.00206
71 | C/C=C(/C)C(=O)Nc1cccc(C2=NOC3(C2)C[C@@H](C(N)=O)N(C(=O)C2(C)CC2)C3)c1 (stereo partly drawn) | -0.445
72 | COC(C[C@@H](O)C[C@@H](O)[C@H](C)OCc1ccccc1)OC | -0.417
73 | Nc1nonc1-c1nc2ccccc2n1CCC(=O)O | 0.142
